How the values were obtained:
Experiment in all cases: DAPPL (digital affinity profiling via proximity ligation, sequencing); 10 mM Tris-HCl pH 7.5, 50 mM NaCl, 1 mM DTT, 4% glycerol, room temperature, 30 min; GST-TFs on glutathione beads, 16-mer random dsDNA library, 0.1% formaldehyde crosslink after washing; high values mean tight binding
Conditions in all cases: protein: recombinant; tags: N-terminal GST; dsDNA, one strand shown
ELK1 = target: T1, ELK1 (Homo sapiens, UniProt P19419 1-428)
T1 sequence: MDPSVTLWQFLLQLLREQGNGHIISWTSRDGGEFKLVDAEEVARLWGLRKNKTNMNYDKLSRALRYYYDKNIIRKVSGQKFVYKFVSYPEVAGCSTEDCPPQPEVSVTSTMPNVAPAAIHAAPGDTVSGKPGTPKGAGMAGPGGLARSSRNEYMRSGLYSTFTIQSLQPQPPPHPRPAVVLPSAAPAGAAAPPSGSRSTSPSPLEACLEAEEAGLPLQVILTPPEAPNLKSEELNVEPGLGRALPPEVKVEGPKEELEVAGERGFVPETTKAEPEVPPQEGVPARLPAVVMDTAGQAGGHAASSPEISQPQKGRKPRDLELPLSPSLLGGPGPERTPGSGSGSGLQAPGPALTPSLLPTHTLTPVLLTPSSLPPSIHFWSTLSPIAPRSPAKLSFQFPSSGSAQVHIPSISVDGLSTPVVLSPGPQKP
In short: (§1)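 Beads coated with glutathione captured GST-fused human transcription factors that had been expressed in yeast, and the factors were then given DNA barcodes and pooled with a tag-only sample. The pools were incubated with 200 nmole of a random double-stranded 16-mer DNA library in Tris/NaCl/DTT/glycerol buffer for 30 min at room temperature, washed, crosslinked with 0.1% formaldehyde and proximity-ligated with BsaI/T4 ligase at 37 °C for 1 h. PCR amplification and Illumina NextSeq500 sequencing came last. Binding signal is each hexamer's read frequency for a factor divided by its frequency for the tag-only sample.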

GABPA = target: T2, GABPA (Homo sapiens, UniProt Q06546 1-454)
T2 sequence: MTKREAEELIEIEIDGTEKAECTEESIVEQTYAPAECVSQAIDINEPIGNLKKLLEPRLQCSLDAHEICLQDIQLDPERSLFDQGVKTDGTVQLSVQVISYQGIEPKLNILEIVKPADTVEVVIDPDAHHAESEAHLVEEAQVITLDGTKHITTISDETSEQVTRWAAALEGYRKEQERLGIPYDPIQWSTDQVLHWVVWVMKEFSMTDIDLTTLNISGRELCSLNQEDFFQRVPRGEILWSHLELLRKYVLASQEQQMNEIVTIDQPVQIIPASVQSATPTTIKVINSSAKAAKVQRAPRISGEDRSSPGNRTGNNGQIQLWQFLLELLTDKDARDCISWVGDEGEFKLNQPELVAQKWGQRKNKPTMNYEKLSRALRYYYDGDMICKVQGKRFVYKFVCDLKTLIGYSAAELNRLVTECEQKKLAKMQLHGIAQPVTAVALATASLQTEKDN
In short: as §1

ELF1 = ELF1 (Homo sapiens, UniProt P32519 1-619)
In short: as §1

EHF = target: T3, EHF (Homo sapiens, UniProt Q9NZC4 1-300)
T3 sequence: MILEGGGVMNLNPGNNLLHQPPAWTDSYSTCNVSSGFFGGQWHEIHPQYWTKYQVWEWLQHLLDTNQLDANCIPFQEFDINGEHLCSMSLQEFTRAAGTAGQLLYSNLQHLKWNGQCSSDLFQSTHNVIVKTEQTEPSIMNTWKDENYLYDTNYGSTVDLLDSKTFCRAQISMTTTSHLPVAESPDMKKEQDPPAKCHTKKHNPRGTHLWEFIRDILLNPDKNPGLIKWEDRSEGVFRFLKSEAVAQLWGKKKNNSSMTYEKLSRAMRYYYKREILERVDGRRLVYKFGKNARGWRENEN
In short: as §1

SPIB = SPIB (Homo sapiens, UniProt Q01892 1-262)
In short: as §1

ETV5 = ETV5 (Homo sapiens, UniProt P41161 1-510)
In short: as §1

SPIC = target: T4, SPIC (Homo sapiens, UniProt Q8N5J4 1-248)
T4 sequence: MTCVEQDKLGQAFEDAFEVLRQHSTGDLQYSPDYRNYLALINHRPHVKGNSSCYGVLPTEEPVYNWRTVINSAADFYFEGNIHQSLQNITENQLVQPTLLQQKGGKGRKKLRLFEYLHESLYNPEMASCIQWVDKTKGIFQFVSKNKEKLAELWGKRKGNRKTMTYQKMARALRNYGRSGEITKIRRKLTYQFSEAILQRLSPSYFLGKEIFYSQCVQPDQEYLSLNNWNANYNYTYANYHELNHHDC
In short: as §1

ELF4 = ELF4 (Homo sapiens, UniProt Q99607 1-663)
In short: as §1

ELK4 = target: T5, ELK4 (Homo sapiens, UniProt P28324-2 1-405)
T5 sequence: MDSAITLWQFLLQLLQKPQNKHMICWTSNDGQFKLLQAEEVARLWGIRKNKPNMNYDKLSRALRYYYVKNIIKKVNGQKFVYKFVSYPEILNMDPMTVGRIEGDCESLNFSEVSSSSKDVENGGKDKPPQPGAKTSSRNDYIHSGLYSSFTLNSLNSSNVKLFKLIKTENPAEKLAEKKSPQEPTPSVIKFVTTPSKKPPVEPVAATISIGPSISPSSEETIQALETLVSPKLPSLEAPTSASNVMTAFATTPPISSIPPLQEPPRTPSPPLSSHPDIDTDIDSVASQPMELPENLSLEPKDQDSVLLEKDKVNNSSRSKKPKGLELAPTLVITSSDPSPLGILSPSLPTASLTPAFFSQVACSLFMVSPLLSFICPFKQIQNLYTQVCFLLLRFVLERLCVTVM
In short: as §1

ELF3 = target: T6, ELF3 (Homo sapiens, UniProt P78545 1-371)
T6 sequence: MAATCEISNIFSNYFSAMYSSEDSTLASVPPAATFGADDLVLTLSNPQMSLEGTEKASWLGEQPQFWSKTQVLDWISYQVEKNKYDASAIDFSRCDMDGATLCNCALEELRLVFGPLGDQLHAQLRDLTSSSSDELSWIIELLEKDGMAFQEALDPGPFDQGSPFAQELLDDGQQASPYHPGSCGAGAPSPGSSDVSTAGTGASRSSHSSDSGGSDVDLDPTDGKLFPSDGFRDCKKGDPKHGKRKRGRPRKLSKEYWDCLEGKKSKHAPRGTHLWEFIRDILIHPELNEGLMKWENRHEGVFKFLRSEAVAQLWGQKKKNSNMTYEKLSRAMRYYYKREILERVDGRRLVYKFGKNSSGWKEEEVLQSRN
In short: as §1

ETV1 = ETV1 (Homo sapiens, UniProt P50549 1-477)
In short: as §1

ETV3L = target: T7, ETV3L (Homo sapiens, UniProt Q6ZN32 1-361)
T7 sequence: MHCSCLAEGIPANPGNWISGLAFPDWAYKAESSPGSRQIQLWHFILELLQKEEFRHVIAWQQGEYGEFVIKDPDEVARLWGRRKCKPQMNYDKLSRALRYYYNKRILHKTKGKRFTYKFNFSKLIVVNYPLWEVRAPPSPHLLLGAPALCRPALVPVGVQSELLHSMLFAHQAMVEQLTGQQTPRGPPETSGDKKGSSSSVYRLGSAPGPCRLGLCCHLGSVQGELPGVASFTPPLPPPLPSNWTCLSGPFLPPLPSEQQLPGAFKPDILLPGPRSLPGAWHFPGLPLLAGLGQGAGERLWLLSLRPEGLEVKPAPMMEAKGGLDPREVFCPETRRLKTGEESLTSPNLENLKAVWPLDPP
In short: as §1

ETS2 = target: T8, ETS2 (Homo sapiens, UniProt P15036 1-469)
T8 sequence: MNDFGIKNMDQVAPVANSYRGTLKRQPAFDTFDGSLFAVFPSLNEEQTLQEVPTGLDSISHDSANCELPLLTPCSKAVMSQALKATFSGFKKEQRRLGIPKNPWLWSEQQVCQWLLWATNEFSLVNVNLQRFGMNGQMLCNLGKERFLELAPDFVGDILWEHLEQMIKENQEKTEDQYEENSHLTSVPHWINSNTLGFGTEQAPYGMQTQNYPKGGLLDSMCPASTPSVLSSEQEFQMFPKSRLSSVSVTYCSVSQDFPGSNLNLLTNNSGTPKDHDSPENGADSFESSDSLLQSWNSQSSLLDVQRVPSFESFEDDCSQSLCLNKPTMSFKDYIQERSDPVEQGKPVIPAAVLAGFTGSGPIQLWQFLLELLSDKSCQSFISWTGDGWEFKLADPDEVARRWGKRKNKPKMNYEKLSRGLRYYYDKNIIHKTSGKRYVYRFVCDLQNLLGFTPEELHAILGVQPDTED
In short: as §1

SPDEF = target: T9, SPDEF (Homo sapiens, UniProt O95238 1-335)
T9 sequence: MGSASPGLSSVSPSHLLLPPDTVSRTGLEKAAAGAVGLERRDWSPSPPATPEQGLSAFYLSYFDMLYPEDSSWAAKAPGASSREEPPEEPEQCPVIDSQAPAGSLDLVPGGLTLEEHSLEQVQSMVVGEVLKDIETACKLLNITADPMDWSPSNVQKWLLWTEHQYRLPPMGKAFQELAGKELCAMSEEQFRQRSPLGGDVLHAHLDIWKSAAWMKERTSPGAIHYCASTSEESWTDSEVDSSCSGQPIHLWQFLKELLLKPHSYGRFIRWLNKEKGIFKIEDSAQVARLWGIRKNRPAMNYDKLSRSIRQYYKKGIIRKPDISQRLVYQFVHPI
In short: as §1

ETV7 = target: T10, ETV7 (Homo sapiens, UniProt Q9Y603 1-341)
T10 sequence: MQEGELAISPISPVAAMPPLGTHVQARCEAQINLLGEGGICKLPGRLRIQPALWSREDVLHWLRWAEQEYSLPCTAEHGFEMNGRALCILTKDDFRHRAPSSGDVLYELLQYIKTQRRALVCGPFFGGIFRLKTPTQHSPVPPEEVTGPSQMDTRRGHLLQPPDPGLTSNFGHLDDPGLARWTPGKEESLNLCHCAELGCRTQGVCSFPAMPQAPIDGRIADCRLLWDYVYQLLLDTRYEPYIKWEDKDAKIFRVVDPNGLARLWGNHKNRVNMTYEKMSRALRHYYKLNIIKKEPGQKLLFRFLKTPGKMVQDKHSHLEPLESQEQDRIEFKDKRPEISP
In short: as §1

ETV3 = target: T11, ETV3 (Homo sapiens, UniProt P41162-2 1-143)
T11 sequence: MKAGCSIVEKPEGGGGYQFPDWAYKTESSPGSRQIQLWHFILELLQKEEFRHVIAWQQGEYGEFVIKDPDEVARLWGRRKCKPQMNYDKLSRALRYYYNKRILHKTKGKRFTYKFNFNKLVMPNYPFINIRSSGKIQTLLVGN
In short: as §1

ETV6 = ETV6 (Homo sapiens, UniProt P41212 1-452)
In short: as §1

ERG = target: T12, ERG (Homo sapiens, UniProt P11308 1-479)
T12 sequence: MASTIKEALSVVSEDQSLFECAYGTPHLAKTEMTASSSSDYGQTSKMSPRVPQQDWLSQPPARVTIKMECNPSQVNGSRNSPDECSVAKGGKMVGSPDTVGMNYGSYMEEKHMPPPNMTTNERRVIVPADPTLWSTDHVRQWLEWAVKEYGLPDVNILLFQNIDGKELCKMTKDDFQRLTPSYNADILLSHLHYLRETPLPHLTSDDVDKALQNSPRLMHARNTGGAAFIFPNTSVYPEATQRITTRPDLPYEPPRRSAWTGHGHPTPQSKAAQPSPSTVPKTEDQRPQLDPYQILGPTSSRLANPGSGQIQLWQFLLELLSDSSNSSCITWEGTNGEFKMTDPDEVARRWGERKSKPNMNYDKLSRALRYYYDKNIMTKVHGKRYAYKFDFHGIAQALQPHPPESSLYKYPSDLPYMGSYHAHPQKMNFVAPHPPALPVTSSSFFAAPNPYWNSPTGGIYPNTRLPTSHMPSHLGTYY
In short: as §1

ETV6, sequence (P41212 whole entry): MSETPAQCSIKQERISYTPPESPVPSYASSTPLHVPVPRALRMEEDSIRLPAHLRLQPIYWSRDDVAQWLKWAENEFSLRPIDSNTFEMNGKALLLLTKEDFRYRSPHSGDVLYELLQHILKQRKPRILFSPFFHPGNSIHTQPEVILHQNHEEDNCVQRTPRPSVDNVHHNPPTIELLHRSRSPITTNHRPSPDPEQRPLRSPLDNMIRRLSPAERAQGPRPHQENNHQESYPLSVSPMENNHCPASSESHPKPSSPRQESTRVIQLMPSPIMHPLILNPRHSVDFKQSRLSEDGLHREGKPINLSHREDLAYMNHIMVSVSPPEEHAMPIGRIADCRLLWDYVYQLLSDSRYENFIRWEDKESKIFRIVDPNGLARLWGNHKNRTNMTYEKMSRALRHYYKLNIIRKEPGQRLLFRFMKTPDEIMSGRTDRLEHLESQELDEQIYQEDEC
ETV5, sequence (P41161 whole entry): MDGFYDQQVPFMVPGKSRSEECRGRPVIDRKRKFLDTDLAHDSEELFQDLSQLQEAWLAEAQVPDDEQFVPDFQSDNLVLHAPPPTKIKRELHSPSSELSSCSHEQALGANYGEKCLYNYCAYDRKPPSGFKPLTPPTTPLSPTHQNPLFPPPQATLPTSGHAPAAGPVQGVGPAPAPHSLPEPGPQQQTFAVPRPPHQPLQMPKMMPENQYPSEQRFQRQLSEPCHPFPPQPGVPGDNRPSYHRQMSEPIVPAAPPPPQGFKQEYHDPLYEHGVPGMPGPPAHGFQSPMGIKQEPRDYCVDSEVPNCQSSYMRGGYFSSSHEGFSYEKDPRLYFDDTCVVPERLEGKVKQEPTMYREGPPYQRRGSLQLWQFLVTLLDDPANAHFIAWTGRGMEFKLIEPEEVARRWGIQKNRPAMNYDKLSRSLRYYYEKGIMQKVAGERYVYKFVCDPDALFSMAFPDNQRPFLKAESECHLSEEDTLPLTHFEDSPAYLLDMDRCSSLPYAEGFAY
SPIB, sequence (Q01892 whole entry): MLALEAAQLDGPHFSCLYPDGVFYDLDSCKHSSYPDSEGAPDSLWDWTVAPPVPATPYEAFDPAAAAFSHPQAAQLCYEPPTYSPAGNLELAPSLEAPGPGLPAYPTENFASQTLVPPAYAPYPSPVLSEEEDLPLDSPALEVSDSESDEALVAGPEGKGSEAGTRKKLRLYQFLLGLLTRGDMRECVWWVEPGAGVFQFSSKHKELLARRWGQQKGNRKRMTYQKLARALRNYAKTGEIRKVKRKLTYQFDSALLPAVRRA
ELF4, sequence (Q99607 whole entry): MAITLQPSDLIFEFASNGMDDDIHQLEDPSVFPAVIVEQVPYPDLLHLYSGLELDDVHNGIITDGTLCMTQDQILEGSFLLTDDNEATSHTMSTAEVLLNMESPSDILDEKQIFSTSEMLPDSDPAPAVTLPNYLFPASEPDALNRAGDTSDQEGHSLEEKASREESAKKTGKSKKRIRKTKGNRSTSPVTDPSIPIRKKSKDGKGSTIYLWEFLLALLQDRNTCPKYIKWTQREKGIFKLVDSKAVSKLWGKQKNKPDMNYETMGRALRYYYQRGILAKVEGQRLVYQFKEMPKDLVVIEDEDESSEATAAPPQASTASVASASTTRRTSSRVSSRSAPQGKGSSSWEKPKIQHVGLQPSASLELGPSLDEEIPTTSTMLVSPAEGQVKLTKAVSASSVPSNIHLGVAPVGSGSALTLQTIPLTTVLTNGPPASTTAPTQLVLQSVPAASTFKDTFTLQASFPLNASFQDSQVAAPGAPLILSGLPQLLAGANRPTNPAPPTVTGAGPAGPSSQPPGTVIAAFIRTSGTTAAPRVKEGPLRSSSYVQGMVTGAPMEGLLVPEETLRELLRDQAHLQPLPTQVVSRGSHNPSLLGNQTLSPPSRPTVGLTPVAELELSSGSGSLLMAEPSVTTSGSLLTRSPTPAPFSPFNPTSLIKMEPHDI
ETV1, sequence (P50549 whole entry): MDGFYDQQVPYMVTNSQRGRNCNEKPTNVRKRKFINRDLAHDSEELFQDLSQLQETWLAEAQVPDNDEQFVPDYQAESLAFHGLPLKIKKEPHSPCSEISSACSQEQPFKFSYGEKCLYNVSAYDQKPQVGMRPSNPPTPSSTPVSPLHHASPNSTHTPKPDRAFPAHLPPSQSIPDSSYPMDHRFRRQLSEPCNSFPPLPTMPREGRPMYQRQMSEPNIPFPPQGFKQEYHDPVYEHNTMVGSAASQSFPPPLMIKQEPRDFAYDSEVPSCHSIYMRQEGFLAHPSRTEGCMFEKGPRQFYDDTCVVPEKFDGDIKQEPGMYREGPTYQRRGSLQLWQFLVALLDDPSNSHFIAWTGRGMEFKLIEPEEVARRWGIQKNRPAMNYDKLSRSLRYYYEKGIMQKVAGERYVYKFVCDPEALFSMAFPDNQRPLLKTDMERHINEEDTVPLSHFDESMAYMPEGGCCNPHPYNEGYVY
ELF1, sequence (P32519 whole entry): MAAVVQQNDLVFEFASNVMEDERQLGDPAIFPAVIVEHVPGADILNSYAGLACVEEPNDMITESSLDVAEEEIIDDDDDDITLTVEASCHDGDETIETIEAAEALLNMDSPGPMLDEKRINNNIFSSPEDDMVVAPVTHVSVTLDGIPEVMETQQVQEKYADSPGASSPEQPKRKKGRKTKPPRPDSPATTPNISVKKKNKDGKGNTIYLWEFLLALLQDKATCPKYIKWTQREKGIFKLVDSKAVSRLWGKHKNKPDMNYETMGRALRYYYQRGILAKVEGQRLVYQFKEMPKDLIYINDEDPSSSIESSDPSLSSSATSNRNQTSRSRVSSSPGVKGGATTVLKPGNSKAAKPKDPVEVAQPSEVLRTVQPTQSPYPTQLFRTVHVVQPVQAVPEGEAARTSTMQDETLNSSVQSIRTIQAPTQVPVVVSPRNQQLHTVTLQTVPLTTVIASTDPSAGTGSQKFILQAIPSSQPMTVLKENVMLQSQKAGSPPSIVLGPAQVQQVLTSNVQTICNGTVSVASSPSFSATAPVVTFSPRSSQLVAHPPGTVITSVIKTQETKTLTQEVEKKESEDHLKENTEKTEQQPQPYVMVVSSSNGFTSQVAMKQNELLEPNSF

Row | Sequence | binding signal (ELK1) | binding signal (GABPA) | binding signal (ELF1) | binding signal (EHF) | binding signal (SPIB) | binding signal (ETV5) | binding signal (SPIC) | binding signal (ELF4) | binding signal (ELK4) | binding signal (ELF3) | binding signal (ETV1) | binding signal (ETV3L) | binding signal (ETS2) | binding signal (SPDEF) | binding signal (ETV7) | binding signal (ETV3) | binding signal (ETV6) | binding signal (ERG)
1 | ACACGG | 1.03 fold enrichment (6-mer frequency, TF over GST control) | 1.05 fold enrichment (6-mer frequency, TF over GST control) | 1.06 fold enrichment (6-mer frequency, TF over GST control) | 1.05 fold enrichment (6-mer frequency, TF over GST control) | 1.1 fold enrichment (6-mer frequency, TF over GST control) | 1.04 fold enrichment (6-mer frequency, TF over GST control) | 1.06 fold enrichment (6-mer frequency, TF over GST control) | 1.05 fold enrichment (6-mer frequency, TF over GST control) | 1.07 fold enrichment (6-mer frequency, TF over GST control) | 1.06 fold enrichment (6-mer frequency, TF over GST control) | 1.1 fold enrichment (6-mer frequency, TF over GST control) | 1.06 fold enrichment (6-mer frequency, TF over GST control) | 1.08 fold enrichment (6-mer frequency, TF over GST control) | 1.17 fold enrichment (6-mer frequency, TF over GST control) | 1.03 fold enrichment (6-mer frequency, TF over GST control) | 1.13 fold enrichment (6-mer frequency, TF over GST control) | 1.06 fold enrichment (6-mer frequency, TF over GST control) | 
2 | GTACGA | 1.03 fold enrichment (6-mer frequency, TF over GST control) | 1.14 fold enrichment (6-mer frequency, TF over GST control) | 1.08 fold enrichment (6-mer frequency, TF over GST control) | 1.04 fold enrichment (6-mer frequency, TF over GST control) | 1.05 fold enrichment (6-mer frequency, TF over GST control) | 1.02 fold enrichment (6-mer frequency, TF over GST control) | 1.02 fold enrichment (6-mer frequency, TF over GST control) | 1.11 fold enrichment (6-mer frequency, TF over GST control) | 1.04 fold enrichment (6-mer frequency, TF over GST control) | 1.11 fold enrichment (6-mer frequency, TF over GST control) |  | 1.09 fold enrichment (6-mer frequency, TF over GST control) |  | 1.02 fold enrichment (6-mer frequency, TF over GST control) | 1.16 fold enrichment (6-mer frequency, TF over GST control) |  | 1.05 fold enrichment (6-mer frequency, TF over GST control) | 1.04 fold enrichment (6-mer frequency, TF over GST control)
3 | TGGAAG |  |  |  |  | 1.11 fold enrichment (6-mer frequency, TF over GST control) | 1.03 fold enrichment (6-mer frequency, TF over GST control) |  |  | 1.06 fold enrichment (6-mer frequency, TF over GST control) |  | 1.02 fold enrichment (6-mer frequency, TF over GST control) |  | 1.01 fold enrichment (6-mer frequency, TF over GST control) |  | 1.13 fold enrichment (6-mer frequency, TF over GST control) | 1.07 fold enrichment (6-mer frequency, TF over GST control) | 1.19 fold enrichment (6-mer frequency, TF over GST control) | 1.05 fold enrichment (6-mer frequency, TF over GST control)
